Assay [1] concerns the target Cell division control protein 42 homolog (Homo sapiens) (UniProt P60953). Put plainly: activated mutant Cdc42 GTP-binding inhibitors, dose response, biochemical, multiplex bead flow cytometry, Bodipy-FL-GTP (AID 1333).
Assay [2] shares this target. Put plainly: wildtype Cdc42 GTP-binding inhibitors, dose response, biochemical, multiplex bead flow cytometry, Bodipy-FL-GTP (AID 1334;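 active means fitted half-maximal concentration within the tested range, moderate curve steepness, significant signal drop, and little compound fluorescence or bead-linkage interference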). The settings on record: bead-based flow cytometry, Bodipy-FL-GTP binding to GST-Cdc42; at 100 µM (top of the series) unless noted.
Assay [3] deals with GTPase HRas (Homo sapiens) (UniProt P01112). As to the kind of experiment: inhibitors of GTP binding to wildtype Ras, dose response, biochemical, multiplex bead flow cytometry (AID 1335;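 active means fitted half-maximal concentration within 10 nM to 100 µM, steepness 0.5 to 2, significant signal drop, low assay interference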). The following applies: bead-based flow cytometry, Bodipy-GTP binding to GST-Ras; at 100 µM (top of the series) unless noted.
GTPase HRas (Homo sapiens), sequence (P01112 whole entry, looked up): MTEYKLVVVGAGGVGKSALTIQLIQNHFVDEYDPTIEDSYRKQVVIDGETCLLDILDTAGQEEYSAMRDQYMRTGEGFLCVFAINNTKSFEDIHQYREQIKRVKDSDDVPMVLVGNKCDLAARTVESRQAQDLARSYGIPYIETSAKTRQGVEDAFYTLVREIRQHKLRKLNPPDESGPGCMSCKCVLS
Assay [4] deals with Ras-related protein Rab-7a (dog), GTP binding. As to the kind of experiment: Rab7 GTP binding inhibitors, potency, dose response, biochemical, wildtype, multiplex bead flow cytometry (AID 1336; call rule not given here). A general note: A flow cytometer gives signals particle by particle.
The target in assay [5] is Ras-related C3 botulinum toxin substrate 1 (Homo sapiens) (UniProt P63000). As to the kind of experiment: wildtype Rac1 GTP binding inhibitors, dose response, biochemical, multiplex bead flow cytometry (AID 1340;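 active means dose curve with midpoint inside tested range, moderate steepness, plateau gap beyond fit error, low compound glow and bead-link interference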). The following applies: GST-Rac1 beads, Bodipy-FL-GTP binding; at 100 µM (top of the series) unless noted.
Assay [6] deals with GTPase HRas (Homo sapiens) (UniProt P01112). Put plainly: activated Ras mutant GTP binding inhibitors, dose response, biochemical, multiplex bead flow cytometry (AID 1341;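 active means dose-response curve with midpoint inside the tested range, moderate steepness, significant amplitude and little compound fluorescence or bead-attachment interference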;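 further: GST-tagged constitutively activated Ras mutant immobilized on beads and multiplexed with other GTPases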).

For part of these data: Results with a measured potency or affinity are listed apart. Calls of active or inactive are those of the source.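 How the source made its calls, unless noted: active means fitted half-maximal concentration within the tested dose range, moderate curve steepness, a statistically real signal drop, and little compound fluorescence or tag-binding interference; inactive means the rest.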

Cell division control protein 42 homolog (Homo sapiens), sequence (P60953 whole entry, looked up): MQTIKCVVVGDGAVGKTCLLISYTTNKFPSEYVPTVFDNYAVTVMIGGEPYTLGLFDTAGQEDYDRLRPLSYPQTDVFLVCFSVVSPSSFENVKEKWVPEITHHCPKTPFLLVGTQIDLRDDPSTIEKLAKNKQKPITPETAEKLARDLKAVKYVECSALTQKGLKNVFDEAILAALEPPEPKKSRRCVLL

As for `Cn1nnc(NC(=S)NC(=O)c2ccc(-c3ccc(Br)cc3)o2)n1`, the outcome in assay [1], in assay [4] and in assay [6] was inactive. Besides, the fluorescence, percent of control (lower = inhibition) in assay [2] was found to be 30.7%. The same molecule returned a GTP binding, percent of control in assay [3] of 75.4%. Also, the GTP binding signal, raw median fluorescence (lower = inhibition) (MCF (arbitrary fluorescence units)) in assay [5] turned out to be 132.
Take `Cc1ccc(-c2nnc3c4ccccc4c(C)nn23)cc1S(=O)(=O)N1CCN(CCO)CC1`: the outcome in assay [1], in assay [4] and in assay [6] was inactive. Besides, the fluorescence, percent of control (lower = inhibition) in assay [2] came to 38.3%. In assay [3], this molecule came in with a GTP binding, percent of control of 86.6%. This molecule also gave a GTP binding signal, raw median fluorescence (lower = inhibition) (MCF (arbitrary fluorescence units)) in assay [5] of 238.
In the case of `CCC(C)NC(=O)CSc1nc2n[nH]c(C)c2c(=N)n1-c1ccc(OC)cc1` (stereo not given), the result in assay [1], in assay [4] and in assay [6] was inactive. For the same molecule, the fluorescence, percent of control (lower = inhibition) in assay [2] came to 36%. The molecule further showed a GTP binding, percent of control in assay [3] of 48.9%. In assay [5], this molecule showed a GTP binding signal, raw median fluorescence (lower = inhibition) (MCF (arbitrary fluorescence units)) of 111.
As for `Cc1ccc(-n2nc3c(=S)[nH]nc(C)c3c2C)cc1`, the molecule was classed as inactive in assay [1], in assay [4] and in assay [6]. Also, in assay [2], the fluorescence, percent of control (lower = inhibition) worked out at 54.7%. Besides, in assay [3], the GTP binding, percent of control is 66.3%. Also, in assay [5], the GTP binding signal, raw median fluorescence (lower = inhibition) (MCF (arbitrary fluorescence units)) was determined as 201.
Take `CN1/C(=C\C=C(/C#N)C(=O)Nc2ccc(Cl)cc2)C(C)(C)c2ccccc21`: the outcome in assay [1], in assay [4] and in assay [6] was inactive. Moreover, the fluorescence, percent of control (lower = inhibition) in assay [2] turned out to be 76.8%. For the same molecule, the GTP binding, percent of control in assay [3] amounted to 80%. The GTP binding signal, raw median fluorescence (lower = inhibition) (MCF (arbitrary fluorescence units)) in assay [5] was determined as 226.
Turning to `O=C(O)c1ccccc1NCc1ccc(Cl)cc1`, the molecule was classed as inactive in assay [1], in assay [4] and in assay [6]. The fluorescence, percent of control (lower = inhibition) in assay [2] worked out at 79.2%. For the same molecule, in assay [3], the GTP binding, percent of control was 95.6%. This molecule had a GTP binding signal, raw median fluorescence (lower = inhibition) (MCF (arbitrary fluorescence units)) in assay [5] of 50.2.
For the molecule `Cc1cccc(S(=O)(=O)c2c(N)n(/N=C/c3cccnc3)c3nc4ccccc4nc23)c1`, the molecule was called inactive in assay [1], in assay [4] and in assay [6]. In addition, the fluorescence, percent of control (lower = inhibition) in assay [2] turned out to be 81.3%. For the same molecule, the GTP binding, percent of control in assay [3] is 51.7%. In assay [5], this molecule returned a GTP binding signal, raw median fluorescence (lower = inhibition) (MCF (arbitrary fluorescence units)) of 135.
`COc1ccc(OCCN2C(=O)c3ccccc3C2=O)cc1`: the molecule was called inactive in assay [1], in assay [4] and in assay [6]. Besides, in assay [2], the fluorescence, percent of control (lower = inhibition) is 35.6%. The GTP binding, percent of control in assay [3] came out at 81.5%. Further, the GTP binding signal, raw median fluorescence (lower = inhibition) (MCF (arbitrary fluorescence units)) in assay [5] was determined as 240.
Take `N#C/C(=C/c1ccc(N2CCCCCC2)o1)c1ccc(Cl)cc1`: the result in assay [1], in assay [4] and in assay [6] was inactive. Also, in assay [2], the fluorescence, percent of control (lower = inhibition) is 127%. This molecule also returned a GTP binding, percent of control in assay [3] of 205%. The molecule further displayed a GTP binding signal, raw median fluorescence (lower = inhibition) (MCF (arbitrary fluorescence units)) in assay [5] of 210.
In the case of `Cc1cc(C)cc(C(=O)N(NC(=O)Nc2ccc(Cl)cc2)C(C)(C)C)c1`, the result in assay [1], in assay [4] and in assay [6] was inactive. Also, the fluorescence, percent of control (lower = inhibition) in assay [2] amounted to 94.9%. The molecule also had a GTP binding, percent of control in assay [3] of 150%. In assay [5], this molecule displayed a GTP binding signal, raw median fluorescence (lower = inhibition) (MCF (arbitrary fluorescence units)) of 186.
Consider `COc1ccc(N/C=C/c2nc(SC)nnc2C)cc1`, for which the molecule was called inactive in assay [1], in assay [4] and in assay [6]. In addition, the fluorescence, percent of control (lower = inhibition) in assay [2] was 31.3%. In assay [3], this molecule registered a GTP binding, percent of control of 72.4%. The GTP binding signal, raw median fluorescence (lower = inhibition) (MCF (arbitrary fluorescence units)) in assay [5] is 183.
Consider `COc1ccc(OC)c(CNCc2sc(C(=O)O)cc2C)c1`, for which the outcome in assay [1], in assay [4] and in assay [6] was inactive. The fluorescence, percent of control (lower = inhibition) in assay [2] came to 59.9%. In assay [3], this molecule yielded a GTP binding, percent of control of 81.9%. The molecule also came in with a GTP binding signal, raw median fluorescence (lower = inhibition) (MCF (arbitrary fluorescence units)) in assay [5] of 32.8.
Consider `CN1CCN(S(=O)(=O)c2cccc(C(=O)Nc3sc4c(c3C(N)=O)CCCC4)c2)CC1`, for which the outcome in assay [1], in assay [4] and in assay [6] was inactive. Further, the fluorescence, percent of control (lower = inhibition) in assay [2] was 43.6%. Further, in assay [3], the GTP binding, percent of control is 57.3%. In assay [5], this molecule came in with a GTP binding signal, raw median fluorescence (lower = inhibition) (MCF (arbitrary fluorescence units)) of 150.
For `Cc1ccc(NCc2sc(C(=O)O)cc2C)cc1`, the outcome in assay [1], in assay [4] and in assay [6] was inactive. In addition, the fluorescence, percent of control (lower = inhibition) in assay [2] was 63%. In addition, the GTP binding, percent of control in assay [3] was determined as 86.6%. The molecule further displayed a GTP binding signal, raw median fluorescence (lower = inhibition) (MCF (arbitrary fluorescence units)) in assay [5] of 35.4.
Consider `CCc1ccc(NC(=O)c2cc3c(C)nc4ccccc4c3o2)cc1`, for which the call in assay [1], in assay [4] and in assay [6] was inactive. Moreover, the fluorescence, percent of control (lower = inhibition) in assay [2] came out at 51.4%. This molecule came in with a GTP binding, percent of control in assay [3] of 93.2%. In assay [5], this molecule returned a GTP binding signal, raw median fluorescence (lower = inhibition) (MCF (arbitrary fluorescence units)) of 261.

Values taken from PubChem BioAssay.
